Test [1] addresses Cellular tumor antigen p53 (Homo sapiens) (UniProt P04637). Nature of the test: TOX21_p53_BLA_p2_ratio: Tox21 HCT-116 p53 Agonism Beta-lactamase Assay, Ratio, Phase 2 (AID 2283592). Summed up:
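Ratio endpoint: beta-lactamase cleavage of CCF4-AM, blue (460 nm) over green (530 nm). HCT116 reporter line; 16 h treatment, 37C; substrate 2 h RT.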

Test [2] is described as follows: TOX21_p53_BLA_p3_viability: Viability Assessment in the Tox21 HCT-116 p53 Agonism Beta-lactamase Assay, Phase 3 (AID 2283593).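 Also: cells exposed to compound for 16 h before reading.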 A digest of the protocol: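 Cellular ATP was quantified by CellTiter-Glo luminescence, read after 30 min at room temperature. Beforehand, HCT116 cells (4000/well) received compound 5 h post-seeding, 217-fold diluted from DMSO, then incubated 16 h at 37C.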

Test [3] has as its target Cellular tumor antigen p53 (Homo sapiens) (UniProt P04637). Nature of the test: TOX21_p53_BLA_p3_ratio: Tox21 HCT-116 p53 Agonism Beta-lactamase Assay, Ratio, Phase 3 (AID 2283596). A digest of the protocol:
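Cells were seeded at 4000/well, rested 5 h at 37C, then dosed with DMSO compound solutions (217-fold dilution) for 16 h. CCF4-AM substrate was loaded for 2 h at room temperature, and the 460/530 nm emission ratio was fitted for gain of signal versus DMSO.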

For test [4] the target is unchanged. Nature of the test: TOX21_p53_BLA_p5_ratio: Tox21 HCT-116 p53 Agonism Beta-lactamase Assay, Ratio, Phase 5 (AID 2283599). A digest of the protocol:
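Beta-lactamase reporter ratio (blue 460 nm over green 530 nm, 405 nm excitation) after 2 h CCF4-AM loading, in HCT-116 cells exposed 16 h at 37 C to compounds pinned at 217-fold dilution. Increases relative to DMSO baseline scored.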

The nature of test [5]: TOX21_p53_BLA_p5_viability: Viability Assessment in the Tox21 HCT-116 p53 Agonism Beta-lactamase Assay, Phase 5 (AID 2283600). Summed up:
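Luciferase-coupled ATP quantitation of cells treated for 16 h (37C, 5% CO2) with test chemicals delivered in DMSO via a 217-fold dilution; 4000 cells/well; reagent incubated 30 min at room temperature before luminescence reading.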

Test [6] has as its target Cellular tumor antigen p53 (Homo sapiens) (UniProt P04637). Kind of test: TOX21_p53_BLA_p4_ratio: Tox21 HCT-116 p53 Agonism Beta-lactamase Assay, Ratio, Phase 4 (AID 2283601). A digest of the protocol: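 Signal is the blue/green (460nm/530nm) ratio of cleaved versus uncleaved CCF4-AM substrate, read after 2 h substrate loading. Cells were HCT116 carrying the p53-responsive beta-lactamase reporter, dosed 16 h at 37C, 5% CO2; CellTiter-Glo measured in parallel.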

A short description of test [7]: CCTE_Harrill_HTTr_Viability_MCF7: CCTE's 6-hour Cell Viability Assessment for the High-Throughput Transcriptomics (HTTr) Platform, in MCF-7 cells cultured in DMEM + 10% fetal bovine serum, Harrill Lab (AID 2284010; active = hit-call score of the fitted dose curve at least 0.9, where 1 is the maximum; inactive = score below 0.9). Summed up:
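Eight-point concentration series, six-hour exposure. Propidium iodide exclusion imaged to assess membrane integrity as a cytotoxicity readout; bidirectional fitting was done with DMSO as negative control and activity baseline.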

Test [8] is described as follows: CCTE_Harrill_HTTr_Apoptosis_MCF7: CCTE's 6-hour Apoptosis Assessment for the High-Throughput Transcriptomics (HTTr) Platform, in MCF-7 cells cultured in DMEM + 10% fetal bovine serum, Harrill Lab (AID 2284011; active = hit-call score of the fitted dose curve at least 0.9, where 1 is the maximum; inactive = score below 0.9). A digest of the protocol:
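MCF-7 cells in DMEM + 10% fetal bovine serum were exposed to chemicals for 6 hours over an eight-point dilution series. Caspase-3/7 activation was imaged by high content imaging with CellEvent Caspase 3/7 Green; bidirectional fitting used DMSO as baseline.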

Test [9] has as its target Thyroid hormone receptor alpha (Rattus norvegicus) + Thyroid hormone receptor beta (Rattus norvegicus) (UniProt P18113+P63059). Nature of the test: TOX21_TR_LUC_GH3_Agonist_Followup: Tox21 GH3 Thyroid Hormone Receptor Agonism Luciferase Follow-Up Assay (AID 2283939). A digest of the protocol:
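Agonist-mode confirmatory run: 15 concentrations (5 nM to 92 uM final) on GH3 rat pituitary cells, 24 h at 37C/5% CO2, T3 as positive control. Luminescence read with ONE-Glo after 30 min.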

The next test has as its target THRA (gene 7067) (UniProt P10827). Kind of test: TOX21_TRA_COA_Agonist_Followup_ratio: Tox21 Thyroid Hormone Receptor alpha Agonism through Coactivator Recruitment Follow-Up Assay, Ratio (AID 2283948; active = hit-call score of the fitted dose curve at least 0.9, where 1 is the maximum; inactive = score below 0.9). Summed up:
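Read-out is the 520/495 nm emission ratio (ex 340 nm), scaled between DMSO-only wells as 0% and T3 wells as 100%. It reflects fluorescein-SRC-2 peptide recruitment to GST-TRα LBD detected via terbium anti-GST antibody.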

In test [10] the target is THRB (gene 7068) (UniProt P10828). Nature of the test: TOX21_TRB_BLA_Agonist_Followup_ratio: Tox21 Thyroid Hormone Receptor beta Agonism Beta-lactamase (BLA) Follow-Up Assay, Ratio (AID 2283954). Summed up:
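Agonist mode: compounds (11-point, triplicate) incubated 18 h with HEK293T cells carrying GAL4-DBD/human TRβ-LBD and UAS-β-lactamase. Blue/green (460/530 nm) FRET ratio read after 2 h CCF4-AM loading; CellTiter-Glo viability run in the same plates.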

Test [11] shares this target. Kind of test: TOX21_TRB_COA_Agonist_Followup_ratio: Tox21 Thyroid Hormone Receptor beta Agonism through Coactivator Recruitment Follow-Up Assay, Ratio (AID 2283963; active = hit-call score of the fitted dose curve at least 0.9, where 1 is the maximum; inactive = score below 0.9). Summed up: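 First, the GST-fused TRβ ligand-binding domain (5.0 nM) was incubated with test compound in 0.10% BSA. Next, fluorescein-tagged SRC-2 peptide (200 nM) and terbium anti-GST antibody (2 nM) were added. Finally, TR-FRET emission ratios were normalized against DMSO and T3 controls.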

In test [12] the target is Retinoic acid receptor RXR-alpha (Homo sapiens) (UniProt P19793). Nature of the test: TOX21_TR_RXR_BLA_Agonist_Followup_ratio: Tox21 Thyroid Hormone Receptor beta Retinoid X Receptor alpha (RXRa) Agonism Beta-lactamase (BLA) Follow-Up Assay, Ratio (AID 2283968). Summed up:
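Agonism is scored as an increase in the 460:530 nm beta-lactamase substrate ratio over DMSO in RXRa-UAS-bla HEK293T cells exposed for 16 h to 11 compound concentrations.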

Inconclusive results are not listed. Active and inactive are the calls of the source. The calls were made as follows, unless noted: active = hit-call score of the fitted dose curve at least 0.9, where 1 is the maximum; inconclusive = response in the unintended direction; inactive = score below 0.9.

Cellular tumor antigen p53 (Homo sapiens), sequence (P04637 whole entry, looked up): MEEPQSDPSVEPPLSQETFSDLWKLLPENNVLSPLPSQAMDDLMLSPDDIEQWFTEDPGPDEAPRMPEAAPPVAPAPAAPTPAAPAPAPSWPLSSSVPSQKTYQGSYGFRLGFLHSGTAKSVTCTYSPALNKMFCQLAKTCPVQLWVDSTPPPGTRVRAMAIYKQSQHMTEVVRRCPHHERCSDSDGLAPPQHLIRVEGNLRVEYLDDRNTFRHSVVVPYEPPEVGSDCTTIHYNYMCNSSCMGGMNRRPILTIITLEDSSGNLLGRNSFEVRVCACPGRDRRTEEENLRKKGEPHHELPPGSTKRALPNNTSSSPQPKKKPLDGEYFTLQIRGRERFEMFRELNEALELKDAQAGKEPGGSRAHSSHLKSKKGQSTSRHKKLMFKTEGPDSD
THRB (gene 7068), sequence (P10828 whole entry, looked up, the tested form may be a part): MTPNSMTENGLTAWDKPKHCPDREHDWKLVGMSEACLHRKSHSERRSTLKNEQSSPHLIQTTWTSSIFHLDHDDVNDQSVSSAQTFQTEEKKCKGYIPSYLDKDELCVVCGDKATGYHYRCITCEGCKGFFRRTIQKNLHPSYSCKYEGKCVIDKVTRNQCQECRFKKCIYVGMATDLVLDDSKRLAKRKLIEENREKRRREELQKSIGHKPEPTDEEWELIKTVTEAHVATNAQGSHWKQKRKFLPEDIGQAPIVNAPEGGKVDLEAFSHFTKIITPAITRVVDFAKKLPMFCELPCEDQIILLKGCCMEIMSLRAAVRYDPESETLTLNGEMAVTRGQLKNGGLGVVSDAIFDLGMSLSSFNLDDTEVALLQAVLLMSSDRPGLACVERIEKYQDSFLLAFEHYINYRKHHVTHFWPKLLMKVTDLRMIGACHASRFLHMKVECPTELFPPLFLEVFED
THRA (gene 7067), sequence (P10827 whole entry, looked up, the tested form may be a part): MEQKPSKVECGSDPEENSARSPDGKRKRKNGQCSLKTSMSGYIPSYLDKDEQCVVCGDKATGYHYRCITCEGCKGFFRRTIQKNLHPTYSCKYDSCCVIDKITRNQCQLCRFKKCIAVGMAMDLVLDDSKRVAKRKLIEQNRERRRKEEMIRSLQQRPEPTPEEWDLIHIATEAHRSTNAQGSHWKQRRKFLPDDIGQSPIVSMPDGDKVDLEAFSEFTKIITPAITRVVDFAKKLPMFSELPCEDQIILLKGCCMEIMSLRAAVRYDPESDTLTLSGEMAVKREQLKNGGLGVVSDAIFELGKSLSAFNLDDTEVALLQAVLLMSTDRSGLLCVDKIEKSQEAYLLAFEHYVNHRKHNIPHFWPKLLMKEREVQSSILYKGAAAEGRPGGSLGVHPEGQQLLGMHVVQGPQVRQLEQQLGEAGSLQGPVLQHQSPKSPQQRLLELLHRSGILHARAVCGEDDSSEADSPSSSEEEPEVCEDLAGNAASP
Thyroid hormone receptor alpha (Rattus norvegicus) + Thyroid hormone receptor beta (Rattus norvegicus), sequence (P63059 whole entry, looked up): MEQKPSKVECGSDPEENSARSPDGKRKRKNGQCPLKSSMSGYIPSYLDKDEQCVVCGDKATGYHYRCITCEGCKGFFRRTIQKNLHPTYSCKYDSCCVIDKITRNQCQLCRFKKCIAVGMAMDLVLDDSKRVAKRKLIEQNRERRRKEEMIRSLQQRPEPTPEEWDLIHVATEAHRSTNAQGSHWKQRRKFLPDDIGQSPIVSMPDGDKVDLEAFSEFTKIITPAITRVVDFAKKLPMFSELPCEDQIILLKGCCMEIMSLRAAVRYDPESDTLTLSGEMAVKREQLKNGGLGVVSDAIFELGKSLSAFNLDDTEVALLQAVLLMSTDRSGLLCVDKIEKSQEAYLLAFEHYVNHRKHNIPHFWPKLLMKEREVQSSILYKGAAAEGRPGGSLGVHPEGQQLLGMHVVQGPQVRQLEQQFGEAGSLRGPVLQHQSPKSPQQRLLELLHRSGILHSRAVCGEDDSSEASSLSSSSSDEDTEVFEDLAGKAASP
Thyroid hormone receptor alpha (Rattus norvegicus) + Thyroid hormone receptor beta (Rattus norvegicus), sequence (P18113 whole entry, looked up): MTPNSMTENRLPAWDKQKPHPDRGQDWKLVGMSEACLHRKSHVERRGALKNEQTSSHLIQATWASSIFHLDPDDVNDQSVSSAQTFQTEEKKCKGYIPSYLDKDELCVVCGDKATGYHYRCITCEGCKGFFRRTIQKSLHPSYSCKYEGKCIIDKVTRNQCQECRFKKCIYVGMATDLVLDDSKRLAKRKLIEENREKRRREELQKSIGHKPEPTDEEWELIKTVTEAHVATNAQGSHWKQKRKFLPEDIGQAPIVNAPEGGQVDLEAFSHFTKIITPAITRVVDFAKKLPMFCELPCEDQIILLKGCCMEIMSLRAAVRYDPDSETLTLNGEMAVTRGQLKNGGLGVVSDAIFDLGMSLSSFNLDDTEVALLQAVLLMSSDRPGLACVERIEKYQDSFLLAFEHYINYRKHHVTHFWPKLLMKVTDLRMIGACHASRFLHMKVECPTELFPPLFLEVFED
Retinoic acid receptor RXR-alpha (Homo sapiens), sequence (P19793 whole entry, looked up): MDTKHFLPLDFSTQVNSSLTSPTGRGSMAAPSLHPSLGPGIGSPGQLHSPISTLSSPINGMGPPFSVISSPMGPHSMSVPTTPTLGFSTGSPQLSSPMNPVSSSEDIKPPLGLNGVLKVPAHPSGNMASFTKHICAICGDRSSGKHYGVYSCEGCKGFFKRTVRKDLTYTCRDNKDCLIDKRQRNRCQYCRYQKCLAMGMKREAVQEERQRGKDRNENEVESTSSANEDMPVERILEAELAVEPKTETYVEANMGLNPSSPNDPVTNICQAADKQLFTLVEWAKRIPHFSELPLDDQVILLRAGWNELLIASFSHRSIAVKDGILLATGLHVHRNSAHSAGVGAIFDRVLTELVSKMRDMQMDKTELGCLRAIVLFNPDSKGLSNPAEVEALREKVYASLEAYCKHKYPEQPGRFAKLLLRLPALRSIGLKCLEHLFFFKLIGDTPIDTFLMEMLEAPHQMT

For the compound `Cc1cc(O)c2c(c1)C(=O)c1cccc(O)c1C2=O`, the result in [1], in test [2], in [3], in test [4], in test [5] and in test [6] was inactive.

Consider `O=Cc1c(Cl)cccc1Cl`, for which the result in test [1], in [2], in test [3], in test [4], in test [5] and in test [6] was inactive.

Take `O=C(O)c1ccncc1`: the result in test [1], in [2], in [3], in [4], in test [5] and in [6] was inactive.

`CC(C)(C)NCC(O)c1ccc(O)c(CO)n1` (stereo not given): the outcome in [1], in test [2], in [3], in [4], in test [5] and in test [6] was inactive.

For the compound `COc1cc(OC)c(C(=O)CCCN2CCCC2)c(OC)c1`, the outcome in test [1], in [2], in test [3], in test [4], in test [5] and in test [6] was inactive. The outcome in test [7] and in test [8] was inactive.

`CCn1cc(C(=O)O)c(=O)c2cc(F)c(N3CCNCC3)nc21`: the outcome in test [1], in test [2], in test [3], in test [4] and in test [6] was inactive.

In the case of `O=C(O)[C@@H]1[C@H]2C[C@H]3c4[nH]c5ccccc5c4CCN3C[C@@H]2CC[C@@H]1O`, the outcome in test [1], in test [2], in test [3], in test [4] and in [6] was inactive.

`O=C(NCN1CCOCC1)c1cnccn1`: the result in [1], in test [2], in test [3], in [4], in test [5] and in test [6] was inactive.

Turning to `NCC(=O)CCC(=O)O`, the outcome in [1], in [2], in test [3], in [4], in test [5] and in test [6] was inactive. Moreover, the result (with THRA (gene 7067); in the test with THRB (gene 7068) [10]; with THRB (gene 7068) [11]; in test [12]) was inactive. Also, the AC50 in [9] is 13.1 µM (active).

With `CC(=O)N(CC(O)CN(C(C)=O)c1c(I)c(C(=O)NCC(O)CO)c(I)c(C(=O)NCC(O)CO)c1I)c1c(I)c(C(=O)NCC(O)CO)c(I)c(C(=O)NCC(O)CO)c1I` (stereo not given), the outcome in test [1], in test [2], in [3], in test [4] and in test [6] was inactive.

Consider `CO/N=C(\C(=O)N[C@@H]1C(=O)N2C(C(=O)O)=C(CSc3nc(=O)c(O)nn3C)CS[C@H]12)c1csc(N)n1`, for which the result in test [1], in [2], in test [3], in test [4] and in [6] was inactive.

Take `CC(=O)OCC1=C(C(=O)O)N2C(=O)[C@@H](NC(=O)Cc3cccs3)[C@H]2SC1`: the outcome in test [1], in test [2], in [3], in test [4], in test [5] and in test [6] was inactive.

For the compound `CN(CCCN1c2ccccc2CCc2ccccc21)CC(=O)c1ccc(Cl)cc1`, the result in [1], in [2], in test [3], in test [4] and in [6] was inactive.

By AC50 is commonly meant the midpoint of the concentration-response curve, whichever way the signal moves.

(Values after PubChem BioAssay (EPA / NIEHS).)
